Bioassay records (PubChem BioAssay)
HP1b chromo inh – blocks HP1-beta chromodomain binding to methylated histone tails; AID 540317; AlphaScreen HP1-beta / biotin-H3K9me3 peptide binding; 390,000 compounds, 0.56% hits; Potency, µM (doses to about 114 µM), inactives show at the highest dose activity change, negative = inhibition, hits mostly inhibitors; P83916; further: potency means the concentration at half of the fitted maximal effect; nearly all actives have a fitted effect of over 70% in size
Target sequence (P83916 whole entry, looked up): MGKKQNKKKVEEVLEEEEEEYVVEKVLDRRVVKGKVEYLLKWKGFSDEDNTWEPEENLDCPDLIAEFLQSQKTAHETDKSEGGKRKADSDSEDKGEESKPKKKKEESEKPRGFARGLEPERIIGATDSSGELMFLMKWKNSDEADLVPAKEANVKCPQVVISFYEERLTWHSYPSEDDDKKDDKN
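HP1-beta protein (50 nM final) preincubated 30 min at room temperature with biotinylated H3(1-18)K9me3 peptide (50 nM) in PBS pH 7.4, 0.01% Tween-20, then compound added for 30 min. AlphaScreen streptavidin donor/nickel chelate acceptor beads (10 ug/mL final), 30 min dark, luminescence read.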
JMJD2A Tudor – blocks the human JMJD2A Tudor domain; Potency, µM (doses to about 114 µM), for the others: at the top dose activity change, negative = inhibition, most hits filed as inhibitors; 390,000 compounds, 4.4% hits; AlphaScreen JMJD2A-Tudor / H3K4me3 peptide binding; O75164; further: potency means the concentration at half of the fitted maximal effect; on the % scale 0 is the no-effect control and ±100 the full control effect; nearly all actives have a fitted effect of over 50% in size
G9a inh – G9a (human) methyltransferase inhibition; 350,000 compounds, 8.8% hits; G9a H3K9 monomethylation, AlphaScreen, 2 h; Potency, µM (series often up to 102 µM), without a hit: at the highest dose activity, negative = inhibition, most hits filed as inhibitors; further: potency means the concentration at half of the fitted maximal effect; on the % scale 0 is the no-effect control and ±100 the full control effect; nearly all actives have a fitted effect of over 75% in size
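AlphaScreen read-out: biotin-H3K9 peptide (500 nM) methylation by 20 nM enzyme with 20 uM SAM, 2 h at room temperature after 15 min compound preincubation; anti-monomethyl H3K9 antibody plus donor/acceptor beads, 10 min dark.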
PLK1 PBD block – PLK1 (human) polo-box domain binding inhibition. 360,000 compounds, 2.8% hits. AID 720504. Potency, µM, without a hit: max response, negative = inhibition, usual class: inhibitors. Plk1 PBD binding of FITC phosphopeptide, fluorescence polarization; further: potency means the concentration at half of the fitted maximal effect; series mostly up to about 57 µM; on the % scale 0 is the no-effect control and ±100 the full control effect; nearly all actives have a fitted effect of over 65% in size
PI5P4Ka inh – blocks human PI5P4K alpha kinase activity; P48426; PI5P4Kalpha enzyme, ADP-Glo luminescence, 60 min; hits give low values; max response, %; 330,000 compounds, 1.2% hits; AID 652105; active means max response of -50% or lower; inconclusive means between -30% and -50%; inactive means -30% or higher; further: value at the top dose of about 77 µM; on the % scale 0 is the no-effect control and ±100 the full control effect
Target sequence (P48426 whole entry, looked up): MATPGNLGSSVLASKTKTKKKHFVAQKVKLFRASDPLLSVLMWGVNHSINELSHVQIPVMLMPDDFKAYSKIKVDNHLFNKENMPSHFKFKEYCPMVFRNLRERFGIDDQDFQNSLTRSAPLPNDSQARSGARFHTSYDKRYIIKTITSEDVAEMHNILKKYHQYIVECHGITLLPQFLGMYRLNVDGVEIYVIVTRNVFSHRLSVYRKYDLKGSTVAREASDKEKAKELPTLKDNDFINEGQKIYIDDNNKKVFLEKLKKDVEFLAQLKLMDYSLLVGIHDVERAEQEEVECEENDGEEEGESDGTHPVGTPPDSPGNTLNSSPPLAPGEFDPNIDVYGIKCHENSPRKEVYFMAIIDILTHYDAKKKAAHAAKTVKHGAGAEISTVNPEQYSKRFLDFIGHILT
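ADP-Glo luminescence end-point after a 60 min room-temperature kinase reaction. PI5P4Kalpha and substrate in HEPES pH 7.4 buffer with EGTA, 0.1% CHAPS and 5% DMSO; ATP at 5 microM final.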
BAZ2B block – blocks human BAZ2B; Q9UIF8; AlphaScreen BAZ2B-H3K14Ac peptide displacement; Potency, µM (highest dose often 114 µM), inactives show top-dose activity change, negative = inhibition, most hits filed as inhibitors; 360,000 compounds, 4.4% hits; AID 504333; further: potency means the concentration at half of the fitted maximal effect; on the % scale 0 is the no-effect control and ±100 the full control effect; nearly all actives have a fitted effect of over 60% in size
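AlphaScreen displacement of biotin-H3(5-23)K14Ac peptide (50 nM final) from BAZ2B (50 nM final) in PBS pH 7.4, 0.01% Tween-20; complex preformed 30 min RT, then compounds (top 110 uM) 30 min RT, beads 20 min dark.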
Starred values were filed as active, the others as inactive; [ ] = another dose, or the depositor's remark. Compounds with a hit are over-represented: about 12% of the library has one in this group of screens. Unless noted, the call rests on the fitted dose curve; in most records, active means well fitted curve in the direction sought with a large enough effect; inconclusive means small, poorly fitted or top-dose-only effect, or another doubt; inactive means no such curve, though single readings can be large; an effect the other way counts as inactive or inconclusive.

Screening COCC(C)n1c(SCC(=O)Nc2c(C)n(C)n(-c3ccccc3)c2=O)nc2ccccc2c1=O (stereo not drawn) returned HP1b chromo inh 25%, JMJD2A Tudor -15%, PLK1 PBD block -7% and PI5P4Ka inh 10.
For CN1OC[C@@H]2CN(Cc3cc(Cl)cc(Cl)c3)[C@H](c3cccc(Oc4ccccc4)c3)C[C@@H]21 the results were HP1b chromo inh -2%, JMJD2A Tudor 89µM*, PLK1 PBD block -9% and PI5P4Ka inh 31.
`CC1CCN(S(=O)(=O)c2ccc3c(c2)CCC(=O)N3CC(=O)Nc2cccc(C#N)c2)CC1` gave HP1b chromo inh -21%, JMJD2A Tudor -32%, G9a inh 3%[12.7 µM] and BAZ2B block 50µM*.
`CC1=NN(C(N)=S)C(=O)C1N=Nc1c(C)n(C)n(-c2ccccc2)c1=O` (stereo not drawn) gave HP1b chromo inh 14%, JMJD2A Tudor inconclusive, PLK1 PBD block -2% and PI5P4Ka inh -17.
`COCCNC(=O)C1CCCN(C(=O)Cc2ccc(F)cc2)CC1` (stereo not drawn) gave PLK1 PBD block -3% and PI5P4Ka inh -5.
CC(=O)Nc1ccc(NC(=O)CSc2ccc(-c3ccco3)nn2)cc1 was read as HP1b chromo inh 6%, JMJD2A Tudor inconclusive, G9a inh 28µM*, PLK1 PBD block -27%, PI5P4Ka inh inconclusive and BAZ2B block inconclusive.
Screening Cn1cccc1-c1cc(C(=O)N/N=C/c2cccc(O)c2)[nH]n1 returned HP1b chromo inh inconclusive, JMJD2A Tudor inconclusive, G9a inh 45µM*, PLK1 PBD block -24%, PI5P4Ka inh 8 and BAZ2B block 45µM*.
Screening Cc1cccc(C(=O)NC(=S)NNC(=O)c2cccs2)c1 returned HP1b chromo inh inconclusive, JMJD2A Tudor 25µM*, G9a inh 7.1µM*, PLK1 PBD block -11%, PI5P4Ka inh inconclusive and BAZ2B block 11%.
For O=C(c1ccc([N+](=O)[O-])cc1)N1c2ncnn2C2(CCCCC2)[C@@H]2CCCC[C@@H]21 the results were HP1b chromo inh 9%, JMJD2A Tudor -15%, G9a inh -6%[59 µM] and BAZ2B block -35%.
Screening CCN(CC)CCCN1C(=O)C(O)=C(C(=O)c2ccc(C)o2)C1c1ccc(C)o1 (stereo not drawn) returned HP1b chromo inh 43%, JMJD2A Tudor inconclusive, G9a inh 20µM*, PLK1 PBD block -7%, PI5P4Ka inh 1 and BAZ2B block -30%.
For CCOC(=O)C1CCCN(C(=O)c2cccc(S(=O)(=O)N(C)c3ccc(C)cc3)c2)C1 (stereo not drawn) the results were HP1b chromo inh 19%, JMJD2A Tudor -15%, G9a inh 16%[12.7 µM], PLK1 PBD block -15%, PI5P4Ka inh 3 and BAZ2B block -6%.
`O=c1c2cccnc2n(Cc2ccc(Cl)cc2)c(=O)n1Cc1ccc(F)cc1` gave HP1b chromo inh 47%, JMJD2A Tudor 2%, G9a inh 8%[59 µM] and BAZ2B block -2%.
CC(C)N1CCc2c(sc(NC(=O)CN3C(=O)c4ccccc4C3=O)c2C(N)=O)C1 was read as HP1b chromo inh 36%, JMJD2A Tudor -3%, G9a inh -40%, PLK1 PBD block -6%, PI5P4Ka inh 0 and BAZ2B block -23%.
Screening Cc1ccc(C)c(N/C(N)=N/c2nc(C)cc(C)n2)c1 returned HP1b chromo inh 31%, JMJD2A Tudor -4%, G9a inh 29%[0.501 µM], PLK1 PBD block -3%, PI5P4Ka inh 4 and BAZ2B block -33%.
CCOc1ccc(NC(=O)CC2C(=O)N(c3cccc(C)c3)C(=O)N2Cc2cccnc2)cc1 (stereo not drawn) was read as HP1b chromo inh 50%, JMJD2A Tudor 4%, G9a inh 0%[59 µM] and BAZ2B block -15%.
For COc1ccc(OC)c(-c2csc(NC(=O)COC(=O)c3ccc(NC(=O)CC#N)cc3)n2)c1 the results were HP1b chromo inh -12%, JMJD2A Tudor 45µM*, G9a inh 11%[12.7 µM], PLK1 PBD block -3%, PI5P4Ka inh -61* and BAZ2B block 40µM*.
Screening N=C1C=CC(=C(c2ccc(N)cc2)c2ccc(N)cc2)C=C1 returned HP1b chromo inh inconclusive, JMJD2A Tudor 7.1µM*, PLK1 PBD block 5% and PI5P4Ka inh -53*.
`CCN(CC)CCCNC(=O)c1nn(-c2ccc(OC)cc2)c(=O)c2c1c1ccccc1n2C` gave HP1b chromo inh 3%, JMJD2A Tudor -17% and G9a inh -32%[59 µM].
Screening O=C(NC(=S)Nc1ccc(Cc2ccncc2)cc1)c1ccccc1 returned HP1b chromo inh inconclusive, JMJD2A Tudor -34%, G9a inh inconclusive, PLK1 PBD block 0%, PI5P4Ka inh 1 and BAZ2B block inconclusive.
Cc1ccc(-c2nc(SCC(=O)Nc3cc(C)on3)c3c(=O)n(C)c(=O)n(C)c3n2)cc1 was read as HP1b chromo inh 12%, JMJD2A Tudor -1%, G9a inh -5%[59 µM], PLK1 PBD block -8%, PI5P4Ka inh 0 and BAZ2B block 1%.
`COC(=O)c1c(NC(=O)c2ccoc2C)sc2c1CCC2` gave HP1b chromo inh -11%, JMJD2A Tudor inconclusive, G9a inh inconclusive, PLK1 PBD block -13%, PI5P4Ka inh -29 and BAZ2B block inconclusive.
`CCOc1ccc(-n2c(CCc3ccccc3)n[nH]c2=S)cc1` gave HP1b chromo inh 5%, JMJD2A Tudor 16µM*, G9a inh inconclusive, PLK1 PBD block -7%, PI5P4Ka inh -3 and BAZ2B block -15%.
`CC(=O)OCC1=C(C(=O)O)N2C(=O)C(NC(=O)C(C)Cn3nc(C)c(Cl)c3C)C2SC1` (stereo not drawn) gave HP1b chromo inh -9%, JMJD2A Tudor -29%, G9a inh 40µM*, PLK1 PBD block inconclusive, PI5P4Ka inh -3 and BAZ2B block 56µM*.
For COc1cc(OC)c2ccc(=O)oc2c1C(CCN1CCCC1)c1ccc(N(C)C)cc1 (stereo not drawn) the results were HP1b chromo inh -22%, JMJD2A Tudor 56µM*, G9a inh -9%[59 µM], PLK1 PBD block -2%, PI5P4Ka inh 4 and BAZ2B block 40µM*.
For O=C(c1cc2cc(F)ccc2[nH]1)N1CCc2ccccc2C1 the results were HP1b chromo inh 42%, JMJD2A Tudor 6%, G9a inh 19%, PLK1 PBD block 1%, PI5P4Ka inh 8 and BAZ2B block -18%[57.1 µM].
Screening CCN(CC)C(=O)[C@H]1C[C@H](CC(=O)NC/C=C(\C)CCC=C(C)C)C(=O)N2CCc3c([nH]c4ccc(Cl)cc34)[C@]12C returned HP1b chromo inh 6%, JMJD2A Tudor -29%, PLK1 PBD block -2% and PI5P4Ka inh 14.
CCNC(=S)Nc1cc(C)ccn1 was read as HP1b chromo inh 28%, JMJD2A Tudor -17%, G9a inh 1µM*, PLK1 PBD block -6%, PI5P4Ka inh 1 and BAZ2B block -2%.
